The list is not random: actives were taken first. Their share in the collection is about 7.4%.
NPC1 promoter act: qHTS Assay for NPC1 Promoter Activators; Huh7 NPC1 promoter luciferase reporter, 24 h; Potency, µM (titrated, usually from 9.22 µM), for inactives: at the highest dose activation, hits mostly activators; hit rate 2.4% among 320,000; also: % of control where 0% means no effect; nearly all actives have a fitted effect of over 60% in size
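Huh7 reporter cells (NPC1 promoter driving luciferase) are dosed with compound for 24 h at 37 °C, 5% CO2; luciferase detection reagent is then added and luminescence measured after 10 min at ambient temperature.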
ELG1 genotoxic: qHTS screen for small molecules that induce genotoxicity in human embryonic kidney (HEK293T) cells expressing luciferase-tagged ELG1. AID 504466, 2011. HEK293T ELG1-luciferase reporter, luminescence, 16 h. Potency, µM (series often up to 46 µM), inactives show at the highest dose activity change, positive = activation, actives largely listed as activators. hit rate 1.3% among 330,000; also: % of control where 0% means no effect; nearly all actives have a fitted effect of over 60% in size
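HEK293T cells expressing luciferase-tagged ELG1 were exposed to compound or DMSO vehicle for 16 hr at 37 °C and 5% CO2. Luciferase activity was then measured with ONE-Glo after 30 min at room temperature.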
SMN2 splice enh: qHTS Assay for Enhancers of SMN2 Splice Variant Expression; HEK293 SMN2-luciferase splicing reporter, luminescence, 30-36 h; AID 1458, 2008; Potency, µM (doses to about 46.1 µM), for the others: at the top dose activity change, positive = activation, actives largely listed as activators; hit rate 2.8% among 210,000; also: % of control where 0% means no effect; nearly all actives have a fitted effect of over 55% in size
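HEK293 cells carry an SMN2 […]–luciferase reporter in which exon 7 inclusion puts luciferase in frame. Cells were plated 10-12 h before compound addition, then incubated 30-36 h at 37C. ONE-Glo luminescence was read; sodium butyrate at 4.5 mM final served as control.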
FLuc counter: qHTS profiling assay for firefly luciferase inhibitor/activator using purifed enzyme and Km concentrations of substrates (counterscreen for miR-21 project). hit rate 6.9% among 360,000. purified FLuc, Km substrates, luminescence inhibition. AID 588342, 2011. Potency, µM (highest dose often 57.5 µM), without a hit: at the highest dose activity change, negative = inhibition, actives largely listed as inhibitors;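 also: plate controls were vehicle for no effect and reference inhibitor for full effect; nearly all actives have a fitted effect of over 55% in size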
Target sequence (P08659 whole entry, looked up): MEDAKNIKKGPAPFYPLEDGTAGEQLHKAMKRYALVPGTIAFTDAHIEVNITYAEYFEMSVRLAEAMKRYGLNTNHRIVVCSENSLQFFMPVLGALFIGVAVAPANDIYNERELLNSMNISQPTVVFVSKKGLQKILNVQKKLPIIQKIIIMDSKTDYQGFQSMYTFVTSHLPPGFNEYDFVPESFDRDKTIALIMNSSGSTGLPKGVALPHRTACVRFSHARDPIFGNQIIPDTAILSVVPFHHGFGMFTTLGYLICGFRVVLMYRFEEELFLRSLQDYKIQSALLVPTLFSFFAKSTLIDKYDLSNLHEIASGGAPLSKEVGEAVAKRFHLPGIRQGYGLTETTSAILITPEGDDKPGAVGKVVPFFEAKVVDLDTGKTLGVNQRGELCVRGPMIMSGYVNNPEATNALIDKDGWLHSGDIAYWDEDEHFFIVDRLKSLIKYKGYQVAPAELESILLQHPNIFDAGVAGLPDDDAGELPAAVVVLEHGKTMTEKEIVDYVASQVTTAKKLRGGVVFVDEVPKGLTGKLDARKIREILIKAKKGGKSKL
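Purified P. pyralis luciferase, 10 nM final, with Km-level 10 uM D-luciferin and 10 uM ATP in 50 mM Tris acetate pH 7.5, 10 mM Mg acetate, 0.01% Tween-20, 0.05% BSA; 6-point qHTS titration about 60 µM downward; luminescence read.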
Rab9 promoter act: qHTS Assay for Rab9 Promoter Activators. Huh7 Rab9 promoter-luciferase reporter, luminescence, 24 h. Potency, µM (titrated, usually from 9.22 µM), for the others: at the highest dose activation, negative = inhibition, most hits filed as activators. hit rate 2.8% among 320,000. AID 485297, 2010; also: % of control where 0% means no effect; nearly all actives have a fitted effect of over 60% in size
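Cell-based reporter: Huh7 stable for Rab9 promoter-driven luciferase, plated in reduced-serum medium with 10% FBS at 1500 cells/well, compound-treated 24 h at 37 °C, luminescence read after 10 min reagent.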
* hit, by the source's call; ? = inconclusive; . = no result given; [ ] = another dose, or the depositor's remark. Calls follow the shape of the dose curve; as a rule, active = well fitted curve in the direction sought with a large enough effect; inconclusive = small, poorly fitted or top-dose-only effect, or another doubt; inactive = no such curve, though single readings can be large; an effect the other way counts as inactive or inconclusive. Potency is read from the fitted curve at half-maximal effect.

SMILES | NPC1 promoter act | ELG1 genotoxic | SMN2 splice enh | FLuc counter | Rab9 promoter act
COC(=O)Cc1ccc(NC(=O)c2ccc(C)c(C)c2)cc1 | ? | 5.2µM* | ? | 3µM* | 2.5µM*
CCOc1ccccc1OCCCC(=O)Nc1nc2ccccc2[nH]1 | 8% | 6% | -4% | -1% | 5%
COC(=O)N1CCC2(CCN(Cc3cc(C(F)(F)F)cc(C(F)(F)F)c3)CC2)CC1 | . | . | -13% | . | .
O=C(O)CCC(=O)Nc1ccc2c(c1)oc1ccccc12 | 2% | 15% | 17% | 24µM* | -5%
COc1cccc(C(=O)COC(=O)c2cc(-c3cccs3)nc3ccccc23)c1 | . | . | 0% | -17% | .
Cc1ccc(C)c(N=Nc2ccc(O)c3ncccc23)c1 | ? | ? | -96% | 11µM* | 8%
CCOc1ccc(CC(=O)Nc2ccc3nc(N4CCCCC4)cc(C)c3c2)cc1OCC | . | . | . | -16% | .
COC(=O)c1nc2ccc(N3CCOCC3)cc2c(C)c1C(=O)OC | ? | -3% | 10µM* | 2.4µM* | 2.8µM*
CC1(C(=O)NNC(=O)c2cccc([N+](=O)[O-])c2)CC1(Br)Br (centres undefined) | 0% | 0% | . | 1% | -2%
Cn1c(C(C#N)C(=O)c2ccco2)nc2ccccc21 (centres undefined) | -1% | 16% | 29% | 17µM* | 7%
O=C(O)c1cccc(Nc2ncnc3sccc23)c1 | 28% | -1% | 4% | 7.6µM* | 15%
COc1ccc([C@H]2C(C(=O)O)=C[C@@H](C(C)(C)C)N2S(=O)(=O)c2ccc(C)cc2)cc1OC | . | -1% | . | . | .
O=C(CCS(=O)(=O)c1ccccc1)Nc1cccc(-c2nc3ccccc3s2)c1 | ? | ? | -111% | 6.7µM* | ?
Cc1cc(NC(=O)c2ccc(NC(=O)CCS(=O)(=O)c3cccs3)cc2)ccc1Br | . | . | 16µM* | -2% | .
COc1ccc2[nH]c(CN3CCC(n4nccc4NC(=O)C4CC4)CC3)c(C)c2c1 | -6% | 9% | . | 1% | 5%
C/C(=N\Nc1ccc(Cl)c(C(=O)O)c1)c1ccc(Br)s1 | 20% | 18% | . | ? | 17%
O=C(Nc1cccn(Cc2c(F)cccc2Cl)c1=O)NC1CCCCC1 | -24% | -2% | . | 13µM* | -18%
Cc1cc(C(=O)N2CCN(c3cc(Cl)ccc3C)CC2)on1 | -4% | -2% | . | 3% | -2%
COC(=O)c1ccccc1NC(=O)c1cnc2sc(N3CCOCC3)nn2c1=O | . | . | . | -5% | .
O=C(Nc1ccccc1C(=O)O)c1ccc(NC(=O)C2CCCCC2)cc1 | 3% | -14% | . | 9.5µM* | 13%
Cc1ccc(Cn2nnc3c(=O)[nH]c(C4CCCN(S(=O)(=O)c5ccccc5)C4)nc32)cc1 (centres undefined) | 13% | 21µM* | -18% | -1% | 24%
Cc1cc(C(=O)CN2C(=O)NC(CC(C)C)C2=O)c(C)n1-c1ccccc1F (centres undefined) | 2.2µM* | ? | 25% | 13µM* | 1.1µM*
Cc1oc(-c2ccccc2)nc1CNS(=O)(=O)c1ccc(Cl)cc1 | . | . | . | -14% | .
CCc1nn(CC(=O)Nc2cccc(C(C)=O)c2)c(=O)c2cc3sccc3n12 | . | . | -9% | ? | .
O=C(O)COc1ccc(/C=N/NC(=O)c2ccccc2Br)cc1 | -3% | 0% | . | -6% | -3%
SMILES | NPC1 promoter act | ELG1 genotoxic | SMN2 splice enh | FLuc counter | Rab9 promoter act
O=C(Nc1ccccc1C(F)(F)F)c1ccccn1 | -1% | 8% | -1% | ? | -5%
Cc1ccc(C)c(N2CCN(C(=O)c3cc4cc5ccc(C)cc5nc4o3)CC2)c1 | . | . | -1% | 0% | .
COc1cccc(OCc2cc(C(=O)NCc3ccccn3)no2)c1 | ? | 16µM* | . | 15µM* | 2.8µM*
O=C(O)COc1ccc(C(NC(=O)c2c(F)cccc2F)NC(=O)c2c(F)cccc2F)cc1 | 1% | 0% | . | -2% | 2%
CC(=O)Nc1cccc(NC(=O)Cc2cccs2)c1 | 0% | -2% | . | 0% | 1%
CCc1noc(C)c1C(=O)N(CC)CC(=O)Nc1ccccc1C(F)(F)F | 0% | 3% | . | -22% | -4%
Cc1cc(C(=O)CSc2nc(N)cc(N)n2)c(C)n1-c1cccc(F)c1 | 3% | -2% | -37% | 24µM* | -5%
N#Cc1ccccc1OCC(=O)OCC(=O)NC1CCS(=O)(=O)C1 (centres undefined) | 1% | 2% | . | 0% | -8%
Oc1ccc(Br)cc1/C=N/n1cnc2ccccc21 | ? | 18% | 26% | 8.5µM* | ?
O=C(O)c1ccccc1C(=O)Nc1ccc(-c2csc(-c3ccccc3)n2)cc1 | 5% | ? | 72% | 17µM* | 20%
Cn1c(=O)c2cc(C(=O)N3CCN(c4ccc(Cl)cc4)CC3)sc2c2ccccc21 | . | . | 5% | -2% | .
Cc1ccc(NC(=S)c2ccc(N(C)C)cc2)cc1 | 0.89µM* | 3.7µM* | 4.5µM* | 1.7µM* | 1.3µM*
O=C(CSc1nnc(-c2ccc(O)cc2)o1)Nc1ccccc1Br | 2.8µM* | 10µM* | . | . | 3.2µM*
COc1ccc(-c2nc3sc(CCNC(=O)c4ccc(C(C)(C)C)cc4)c(C)n3n2)cc1 | . | . | . | 4.8µM* | .
CCc1ccc2oc(C(=O)Nc3nc(-c4ccc(F)cc4)ns3)c(C)c2c1 | . | . | 6% | 6.7µM* | .
Nc1c(C(=O)Nc2ccccc2)sc2nc(-c3cccnc3)ccc12 | ? | 3% | . | ? | 23%
COc1ccc(OC)c(-c2nc3cc4ccccc4cc3nc2-c2ccccc2)c1 | -1% | -5% | -1% | ? | 1%
COc1ccccc1NC(=O)c1ccc2[nH]c(C)c(C)c2c1 | ? | ? | . | 12µM* | 2.8µM*
Cc1cccc(-c2nc3c(s2)CCc2onc(-c4ccc(Br)cc4)c2-3)c1 | -2% | 5% | . | -13% | 0%
COC(=O)CNC(=O)c1cccc(-c2ccc(OC)cc2)c1 | 8% | 4% | 4% | 19µM* | 15%
COc1cccc2c1Oc1ncccc1N(C(=O)Nc1ccc(F)c(Cl)c1)C2 | . | . | . | 5% | .
COc1ccc(N=Cc2oc3ccc4ccccc4c3c2O)cc1 | ? | 22% | 13µM* | ? | 3.2µM*
COc1cccc(/C=C/C(=O)Nc2ccc3c(c2)OCCO3)c1OC | 0.4µM* | 1.3µM* | 2.8µM* | 0.76µM* | 0.4µM*
COc1ccc(CCN(C)C(=O)CCc2nnc(-c3ccccc3)o2)cc1OC | 4.5µM* | ? | . | 19µM* | 3.2µM*
O=C(Cn1c(=O)oc2cc(S(=O)(=O)NCc3ccccc3)ccc21)N(CCO)Cc1ccccc1 | . | . | . | -1% | .
Cc1cccc(Nc2nnc(SCC(=O)c3ccc(O)cc3O)s2)c1 | -2% | ? | . | 9.5µM* | 5%
CC(C)CC(NC(=O)C1CCC(C)CC1)C(=O)Nc1ccccc1F (centres undefined) | -42% | 6% | . | 0% | -4%
